Calls of active or inactive are those of the source. How the calls were made is not given here.
Test: C difficile toxins, biochemical counterscreen, UDPG substrate absence, confirmatory dose response (AID 720650)
Conditions: series mostly up to 19.5 µM

Structure (SMILES) | AC50
COCCNc1oc(/C=C/c2ccccc2)nc1C#N | inactive
O=C(C[C@@H]1CC[C@@H]2[C@H](COC[C@H](O)CN2C(=O)c2ccccn2)O1)NC1CCC1 | inactive
Cc1cc(NC(=O)CCCN2C(=O)c3cccc4cccc(c34)C2=O)no1 | inactive
CCOC(=O)/C(=N/Nc1ccc(Br)cc1)N1CC(C)OC(C)C1 (stereo not given) | 0.615 µM (active)
O=S(=O)(Cc1cccc(F)c1)c1c[nH]c2ccccc12 | > 39 µM (inactive)

Reference: PubChem BioAssay AID720650 (Broad Institute, 2013)
